# According to PubChem BioAssay (Tox21):
# Where “and” joins values, the source holds several entries; their conditions need not be identical. Equal entries are not always repeated. Results filed as inconclusive are left out. Calls of active or inactive are those of the source. The call rests on the fitted dose curve; in most records, active means well fitted cell-killing curve with a large enough effect in the repeat runs; inconclusive means weak or mixed curves, or effect the other way; inactive means flat fitted curve, though single readings scatter.
# Assay: cAMP Responsive Elements (CRE) small molecule antagonists, cell-based qHTS assay: qHTS cell viability counter screen (AID 2060913); further: nearly all actives have a fitted effect of over 40% in size
# Conditions: CRE-bla HEK293T viability, CellTiter-Glo luminescence, 5 h; series mostly up to 92.4 µM; viability change, negative = cytotoxic: at the top concentration
# Procedure, shortened: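 HEK293T CRE-bla, 2,000 cells/well, 18 h preincubation; cpd in DMSO + NKH477 0.25 uM final, 3 h 37 C/5% CO2; LiveBLAzer 2 h RT, then CellTiter-Glo 30 min RT, luminescence.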
# On the % scale 0 is the no-effect control and ±100 the full control effect; potency means the concentration at half of the fitted maximal effect.
SMILES,"viability change, negative = cytotoxic",Potency
Brc1ccc(Oc2ccc(Br)cc2Br)c(Br)c1,-14.9% (inactive),–
Cc1nc(N)nc(N)n1,0.0165% (inactive),–
Nc1ncn[nH]1,2.62% (inactive),–
[F][Sn]([c]1ccccc1)([c]1ccccc1)[c]1ccccc1,–,5.45 µM (active)
CCCSP(=S)(OCC)Oc1ccc(SC)cc1 (centres undefined),-10.1% (inactive),–
O=[N+]([O-])c1c(Cl)c(Cl)cc(Cl)c1Cl,0.21% (inactive),–
O=c1oc2ccccc2c(O)c1C1CCCc2ccccc21 (centres undefined),-7.02% (inactive),–
CN1C(=O)CN=C(c2ccccc2)c2cc([N+](=O)[O-])ccc21,14% [at 42.5 µM] (inactive),–
CC(Cl)C(C)Cl (centres undefined),7.8% (inactive),–
CN(C)CCN(C)C,-4.28% (inactive),–
CCOC(=O)C(SP(=S)(OC)OC)c1ccccc1 (centres undefined),2.66% (inactive),–
CC(C)c1ccc(NC(=O)N(C)C)cc1,1.63% (inactive),–
N#CCc1ccc(Cl)cc1,-0.287% (inactive),–
CN(C)C(=S)SSC(=S)N(C)C,–,12 µM (active) and 9.69 µM (active) and 7.5 µM (active)
CS(=O)(=O)c1ccc(C(=O)C2C(=O)CCCC2=O)c([N+](=O)[O-])c1,2.04% (inactive),–
CN(N=O)c1ccc([N+](=O)[O-])cc1,0.189% (inactive),–
CCc1ccc(C2CCNCC2)cc1,-4.23% [at 42.5 µM] (inactive),–
CC(C)C(Nc1ccc(C(F)(F)F)cc1Cl)C(=O)OC(C#N)c1cccc(Oc2ccccc2)c1 (centres undefined),-19.5% (inactive),–
CC1CCC(=O)O1 (centres undefined),-0.612% (inactive),–
C[C@@H]1O[C@@H](O[C@@H]2C=C3CC[C@@H]4[C@H](CC[C@]5(C)[C@@H](c6ccc(=O)oc6)CC[C@]45O)[C@@]3(C)CC2)[C@H](O)[C@H](O)[C@H]1O,–,0.0188 µM (active)

SMILES,"viability change, negative = cytotoxic",Potency
O=c1[nH]c(=O)n(Cl)c(=O)n1Cl,–,inactive
c1ccc(P(c2ccccc2)c2ccccc2)cc1,–,inactive
CCCC[N+]1(C)CCCCC1,–,inactive
C[C@@H]1O[C@@H](O[C@H]2C[C@@H](O)[C@]3(CO)[C@H]4[C@H](O)C[C@]5(C)[C@@H](C6=CC(=O)OC6)CC[C@]5(O)[C@@H]4CC[C@]3(O)C2)[C@H](O)[C@H](O)[C@H]1O,–,0.073 µM (active)
C=C(C)C(=O)OCC1CO1 (centres undefined),–,inactive
CC1(C)[C@H](/C=C2\CCSC2=O)[C@@H]1C(=O)OCc1coc(Cc2ccccc2)c1,-12.9% (inactive),–
O=C(O)c1cc(Cl)ccc1Cl,6.42% (inactive),–
O=[N+]([O-])c1ccc(Cl)c([N+](=O)[O-])c1,–,27.7 µM (active) and 57 µM (active)
COP(=S)(OC)Oc1ccc([N+](=O)[O-])cc1Cl,-10.6% (inactive),–
C=CCc1ccc2c(c1)OCO2,–,inactive
O=C(NC(=O)c1c(F)cccc1F)Nc1ccc(OC(F)(F)C(F)OC(F)(F)F)c(Cl)c1 (centres undefined),-5.02% [at 42.5 µM] (inactive),–
CC(=O)[O][Sn]([c]1ccccc1)([c]1ccccc1)[c]1ccccc1,–,6.11 µM (active)
Brc1ccc(Oc2cc(Br)c(Br)cc2Br)c(Br)c1,–,inactive
C#CC(C)(C)NC(=O)c1cc(Cl)cc(Cl)c1,–,inactive
O=[N+]([O-])/C=C/c1ccccc1,-10.6% (inactive),–
COc1cc(CC#N)cc(OC)c1OC,-0.238% [at 42.5 µM] (inactive),–
O=CCCl,-0.645% (inactive),–
CN(C)NC(=O)CCC(=O)O,–,inactive
O=[N+]([O-])c1c2ccccc2cc2ccccc12,-2.26% (inactive),–
